According to PubChem BioAssay (NCATS):
Results filed as inconclusive are left out. Activity calls are given as the source filed them. Calls come from the whole dose curve; as a rule, active = well fitted cell-killing curve with a large enough effect; inconclusive = small, poorly fitted or top-dose-only effect, or effect the other way; inactive = flat fitted curve, though single readings scatter.

Columns and labels:
Assay in all cases: Primary qHTS to identify gynecologic anti-cancer compounds using libraries of approved drugs and bioactive compounds (AID 1345084); note: nearly all actives have a fitted effect of over 55% in size
Settings in all cases: Gynecologic cancer cell panel viability, ATPlite luminescence, 48 h; series mostly up to 57.5 µM
OV90 = test system: OV90
Summary of the method: (§1)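 Measured: luminescence after ATPlite addition (15 min, RT). Exposure: 48 h, 37 C, 5% CO2.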

PA-1 = test system: PA-1
Summary of the method: as §1

SKOV3 = test system: SKOV3
Summary of the method: as §1

Tov-21-G = test system: Tov-21-G
Summary of the method: as §1

Tov112D = test system: Tov112D
Summary of the method: as §1
% is set by controls: 0 for no effect and ±100 for the full control effect.

CC1(C)CC[C@]2(C(=O)O[C@@H]3O[C@H](CO[C@@H]4O[C@H](CO)[C@@H](O)[C@H](O)[C@H]4O[C@@H]4O[C@H](CO)[C@H](O)[C@H](O)[C@H]4O)[C@@H](O)[C@H](O[C@@H]4O[C@H](CO)[C@@H](O)[C@H](O)[C@H]4O)[C@H]3O)CC[C@]3(C)C(=CCC4[C@@]5(C)CC[C@H](O[C@@H]6OC[C@@H](O)[C@H](O)[C@H]6O)[C@@](C)(C(=O)O)C5CC[C@]43C)[C@@H]2C1 (stereo not given in full)
inactive: activity change, negative = cytotoxicity (OV90) 3.06% [at 6.55 µM] | activity change, negative = cytotoxicity (PA-1) -1.12% [at 6.55 µM] | activity change, negative = cytotoxicity (SKOV3) 19.9% [at 6.55 µM] | activity change, negative = cytotoxicity (Tov-21-G) 4.04% [at 6.55 µM] | activity change, negative = cytotoxicity (Tov112D) 5.73% [at 6.55 µM]

C[C@@H]1C(=O)O[C@H]2[C@H](O)C34[C@H]5C[C@@H](C(C)(C)C)C36[C@@H](OC(=O)[C@@H]6O)O[C@@]4(C(=O)O5)[C@@]12O (stereo not given in full)
inactive: Potency (OV90) | Potency (PA-1) | Potency (SKOV3) | Potency (Tov-21-G) | Potency (Tov112D)

O=C(O)c1c(O)c(-c2ccccc2)nc2ccccc12
inactive: Potency (OV90) | Potency (PA-1) | Potency (SKOV3) | Potency (Tov-21-G) | Potency (Tov112D)

CCCC(=O)NCCc1csc(-c2ccc(Cl)cc2)n1
inactive: Potency (OV90) | Potency (PA-1) | Potency (SKOV3) | Potency (Tov-21-G) | Potency (Tov112D)

CC1=C2C[C@H]3O[C@@]3(C)CCC3O[C@@]3(C)C[C@@]2(O)OC1=O (stereo not given in full)
inactive: Potency (OV90) | Potency (PA-1) | Potency (SKOV3) | Potency (Tov-21-G) | Potency (Tov112D)

CCOc1ccc2nc(SCCN3CCOCC3)[nH]c2c1
inactive: Potency (OV90) | Potency (PA-1) | Potency (SKOV3) | Potency (Tov-21-G) | Potency (Tov112D)

COc1ccc(CCO[C@@H]2O[C@H](CO[C@@H]3OC[C@H](O)[C@H](O)[C@H]3O)[C@@H](O)[C@H](O)[C@H]2O)cc1
inactive: Potency (OV90) | Potency (PA-1) | Potency (SKOV3) | Potency (Tov-21-G) | Potency (Tov112D)

OCc1ccc(O[C@@H]2O[C@H](CO)[C@@H](O)[C@H](O)[C@H]2O)cc1
inactive: Potency (OV90) | Potency (PA-1) | Potency (SKOV3) | Potency (Tov-21-G) | Potency (Tov112D)

COc1ccc(/C=C/C(=O)O[C@H]2[C@H](O[C@H]3[C@@H]4C=CO[C@@H](O[C@@H]5O[C@H](CO)[C@@H](O)[C@H](O)[C@H]5O)[C@@H]4[C@@]4(CO)O[C@@H]34)O[C@@H](C)[C@H](O)[C@H]2OC(C)=O)cc1
inactive: Potency (OV90) | Potency (PA-1) | Potency (SKOV3) | Potency (Tov-21-G) | Potency (Tov112D)

CCOCCOC(=O)/C=C/c1ccc(OC)cc1
inactive: Potency (OV90) | Potency (PA-1) | Potency (SKOV3) | Potency (Tov-21-G) | Potency (Tov112D)

CC1(C(=O)O)CCCC2(C)C3CCC4CC3(CCC12)CC4=O (stereo not given)
inactive: Potency (OV90) | Potency (PA-1) | Potency (SKOV3) | Potency (Tov-21-G) | Potency (Tov112D)

Cn1nc(C(C)(C)C)cc1C(=O)NC(Cc1cccc(Cl)c1)C(=O)NCC#N (stereo not given)
inactive: Potency (OV90) | Potency (PA-1) | Potency (SKOV3) | Potency (Tov-21-G) | Potency (Tov112D)

C/C1=C\C[C@]2(C)C(=O)C(O)=C([C@H](C)CO)[C@H]2C/C=C(\C)[C@@H](O)CC/C(C)=C/CC1
inactive: Potency (OV90) | Potency (PA-1) | Potency (SKOV3) | Potency (Tov-21-G) | Potency (Tov112D)

CCOC(=O)c1cc(C#N)c(N2CCC(C(=O)NS(=O)(=O)Cc3ccccc3)CC2)nc1C
inactive: Potency (OV90) | Potency (PA-1) | Potency (SKOV3) | Potency (Tov-21-G) | Potency (Tov112D)

O=C1Nc2ccccc2C(O)(c2ccccc2)C1O (stereo not given)
inactive: Potency (OV90) | Potency (PA-1) | Potency (SKOV3) | Potency (Tov-21-G) | Potency (Tov112D)

C=C1C(OC2OCC(O)C(O)C2O)CC2C(C)(C)C(O)CCC2(C)C1CC/C(C)=C\CO (stereo not given)
inactive: Potency (OV90) | Potency (PA-1) | Potency (SKOV3) | Potency (Tov-21-G) | Potency (Tov112D)

CSc1ccc(C(=O)N[C@@H]2CCCC[C@@H]2NC(=O)CNC(=O)c2cc(C(F)(F)F)ccc2NC(=O)NC(C)C)cc1
inactive: Potency (OV90) | Potency (PA-1) | Potency (SKOV3) | Potency (Tov-21-G) | Potency (Tov112D)

C[C@]12C[C@@H](O)[C@@H]3C[C@@]1(O[C@@H]1O[C@H](CO)[C@@H](O)[C@H](O)[C@H]1O)[C@]3(COC(=O)c1ccccc1)C(=O)O2
inactive: Potency (OV90) | Potency (PA-1) | Potency (SKOV3) | Potency (Tov-21-G) | Potency (Tov112D)

C[C@@H]1O[C@@H](O[C@H]2[C@H](O)[C@@H](O)[C@H](OC[C@H]3O[C@@H](OC(=O)[C@]45CCC(C)(C)C[C@H]4C4=CCC6[C@@]7(C)CC[C@H](O[C@@H]8OC[C@H](O)[C@H](O[C@@H]9O[C@H](CO)[C@@H](O)[C@H](O)[C@H]9O)[C@H]8O)[C@@](C)(CO)C7CC[C@@]6(C)[C@]4(C)CC5)[C@H](O)[C@@H](O)[C@@H]3O)O[C@@H]2CO)[C@H](O)[C@H](O)[C@H]1O (stereo not given in full)
inactive: activity change, negative = cytotoxicity (OV90) 13.6% [at 6.55 µM] | activity change, negative = cytotoxicity (PA-1) 8.25% [at 6.55 µM] | activity change, negative = cytotoxicity (SKOV3) 11.5% [at 6.55 µM] | activity change, negative = cytotoxicity (Tov-21-G) 8.55% [at 6.55 µM] | activity change, negative = cytotoxicity (Tov112D) -0.716% [at 6.55 µM]
